Inconclusive results are not listed. Active and inactive are the calls of the source. Calls come from the whole dose curve; as a rule, active = well fitted cell-killing curve with a large enough effect; inconclusive = small, poorly fitted or top-dose-only effect; inactive = no such curve, though single readings can be large or run the other way.
Potency is the fitted concentration of half-maximal effect.

The first test is described as follows: qHTS of pediatric cancer cell lines to identify multiple opportunities for drug repurposing: Primary screen for NB1643 cells (AID 1347099). Note: nearly all actives have a fitted effect of over 50% in size. Conditions: NB1643 neuroblastoma viability, CellTiter-Glo luminescence, 48 h; series mostly up to 46 µM. In outline: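 ATP-based luminescence (CellTiter-Glo) quantifies viability after a 48-hour exposure. Compounds are dosed across 8 or 11 final concentrations; DMSO and 2.3 µM bortezomib serve as controls.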
Consider `CCCNC(=O)[C@H]1O[C@H]1C(=O)N[C@H](C(=O)N1CCC[C@@H]1C(=O)OC)C(C)CC` (stereo partly specified), for which the Potency is 9.35 µM (active).
Still for that read-out and setting: for `CCN(CC)Cc1ccc2cc(COC(=O)Nc3ccc(C(=O)NO)cc3)ccc2c1` the value was 1.18 µM (active); for `N#CC(=C(N)Sc1ccc(N)cc1)c1ccccc1C(F)(F)F`, “inactive”; for `COc1cc(C[C@@H](CO)[C@H](CO)Cc2ccc(O)c(OC)c2)ccc1O`, 0.59 µM (active).
Turning to `CCCCCCCCCCCCc1ccc(S(=O)(=O)Nc2nncs2)cc1`, the Potency result is “inactive”.
On to `Cn1cc(C2=C(c3c4n(c5ccccc35)CCC(CN)C4)C(=O)NC2=O)c2ccccc21` (stereo unspecified), for which the Potency was 26.4 µM (active).
The same measure, in the same setting: for `C#Cc1cccc(Nc2ncnc3cc(OCCOC)c(OCCO)cc23)c1` the value was 1.87 µM (active); for `N=c1ccn2c(n1)O[C@H]1[C@@H](O)[C@@H](CO)O[C@H]12`, 9.35 µM (active).
Still for that read-out and setting: for `CCOC(=O)C=C[C@H](C[C@@H]1CCNC1=O)NC(=O)[C@@H](CC(=O)[C@@H](NC(=O)c1cc(C)on1)C(C)C)Cc1ccc(F)cc1` the value was “inactive”; for `CN(C)CCN1C(=O)c2cccc3cc(N)cc(c23)C1=O`, 18.7 µM (active); for `NC(=O)c1ncn([C@@H]2O[C@H](CO)[C@@H](O)[C@@H]2O)c1N`, “inactive”.
Same read-out and setting: for `Oc1cc2c(cc1O)C1c3ccc(O)c(O)c3OCC1(O)C2` (stereo unspecified) the value was “inactive”.
`Nc1ncn([C@@H]2O[C@H](CO)[C@@H](O)[C@@H]2O)c(=O)n1`: the Potency is 4.69 µM (active).
As to `COc1cc(C(C)C)c(Oc2cnc(NC(CO)CO)nc2N)cc1I`, the Potency was 2.96 µM (active).
As for `CN(C)c1ccc2cc(C(=O)N[C@@H](CCCN=C(N)CCl)C(=O)NCc3ccccc3)ccc2c1`, the Potency is 14.8 µM (active).
The same measure, in the same setting: for `C[C@H](O)[C@@H]1C(=O)N2C(C(=O)O)=C(S[C@@H]3CN[C@H](CNS(N)(=O)=O)C3)[C@@H](C)[C@@H]12` the value was “inactive”; for `Cc1ccccc1C(=O)Nc1ccc(C(=O)N2CCCC(O)c3cc(Cl)ccc32)c(C)c1` (stereo unspecified), “inactive”.

A short description of the next test: qHTS of pediatric cancer cell lines to identify multiple opportunities for drug repurposing: Primary screen for LAN-5 cells (AID 1347100). Conditions: LAN-5 neuroblastoma viability, CellTiter-Glo luminescence, 48 h; series mostly up to 46 µM. In outline: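 Cells (500-1,000/well) rested 5 h, then received compounds for 48 h; metabolically active cells were measured by CellTiter-Glo luminescence. Final concentrations spanned up to 46 µM (MIPE, 11-point) or 0.59 nM-46 µM (NPC, 8-point) in primary screens, 11-point in follow-ups.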
In the case of `CC(=O)O[C@]1(C(C)=O)CC[C@H]2[C@@H]3C=C(C)C4=CC(=O)CC[C@]4(C)[C@@H]3CC[C@@]21C`, the Potency was 5.9 µM (active).
In the case of `Cn1cc(-c2cnn3c(N)c(Br)c([C@H]4CCCNC4)nc23)cn1`, the Potency is 0.743 µM (active).
As to `CN(CC(=O)N(Cc1ccc(C2CCCCC2)cc1)c1ccc(C(=O)O)c(O)c1)S(=O)(=O)c1c(F)c(F)c(F)c(F)c1F`, the Potency is 23.5 µM (active).
Regarding `O=C1CSC(=O)N1C(CCc1ccncc1)COc1ccc(-c2cccc([N+](=O)[O-])c2)cc1` (stereo unspecified), the Potency was 14.8 µM (active).
Take `C=CC(=O)N1CCc2ccc(-n3c(=O)ccc4cnc5ccc(-c6cnn(C)c6)cc5c43)cc21`: the Potency is 2.35 µM (active).
With `CC(C)c1cnn2c(NCc3ccccc3)cc(NCCCCCCN)nc12`, the Potency was 18.7 µM (active).
`O=C(O)CCCCCC(=O)NN=C1CCCC1`: the Potency entry is “inactive”.
As for `CCOC(=O)N1CCN([N+]([O-])=NOc2ccc([N+](=O)[O-])cc2[N+](=O)[O-])CC1`, the Potency was 11.8 µM (active).
For `C=Cc1c(C)c2cc3nc(cc4[nH]c(cc5nc(cc1[nH]2)C(C)=C5CCC(=O)O)c(CCC(=O)OC)c4C)[C@@]1(C)C3=CC=C(C(=O)OC)[C@H]1C(=O)OC`, the Potency is 0.0526 µM (active).
`Cc1cnn(C)c1C(=O)Nc1cc(Nc2ccc3c(C=Cc4ccccn4)n[nH]c3c2)ccc1F`: the Potency was 14.8 µM (active).
For `Cc1cncc2cccc(S(=O)(=O)N3CCCN(C(=O)CN)C[C@@H]3C)c12`, the Potency was 1.48 µM (active).
For the compound `N#CC(=C(O)c1ccc(Cl)cc1Cl)c1nc2cc(Cl)ccc2c(=O)[nH]1`, the Potency result is “inactive”.
Consider `C[C@@H](NCc1cc2ccccc2[nH]1)c1cccc2ccccc12`, for which the Potency result was “inactive”.
For `Cc1cn([C@@H]2O[C@H](CO)[C@@H](O)[C@H]2F)c(=O)[nH]c1=O`, the Potency result is “inactive”.
Consider `C=C[C@@H]1CN2CCC1C[C@H]2[C@H](O)c1ccnc2ccc(OC)cc12` (stereo partly specified), for which the Potency entry is “inactive”.
As for `CCCNC(=O)[C@H]1O[C@H]1C(=O)N[C@H](C(=O)N1CCC[C@@H]1C(=O)OC)C(C)CC` (stereo partly specified), the Potency was 10.5 µM (active).
In the case of `CCN(CC)Cc1ccc2cc(COC(=O)Nc3ccc(C(=O)NO)cc3)ccc2c1`, the Potency is 0.526 µM (active).
In the case of `COc1cc(OC)c(NC(=O)Nc2cc(C)on2)cc1Cl`, the Potency result was “inactive”.
Take `O=C(O)c1ccc(Nc2ncc3c(n2)-c2ccc(Cl)cc2C(c2c(F)cccc2F)=NC3)cc1`: the Potency is 0.0296 µM (active).
Regarding `COc1cc(C[C@@H](CO)[C@H](CO)Cc2ccc(O)c(OC)c2)ccc1O`, the Potency was 2.35 µM (active).
Regarding `CCCCCCCCCCCCc1ccc(S(=O)(=O)Nc2nncs2)cc1`, the Potency result is “inactive”.
Consider `Cn1cc(C2=C(c3c4n(c5ccccc35)CCC(CN)C4)C(=O)NC2=O)c2ccccc21` (stereo unspecified), for which the Potency is 26.4 µM (active).
As for `C#Cc1cccc(Nc2ncnc3cc(OCCOC)c(OCCO)cc23)c1`, the Potency is 0.264 µM (active).
For `N=c1ccn2c(n1)O[C@H]1[C@@H](O)[C@@H](CO)O[C@H]12`, the Potency was 3.32 µM (active).
For `CCOC(=O)C=C[C@H](C[C@@H]1CCNC1=O)NC(=O)[C@@H](CC(=O)[C@@H](NC(=O)c1cc(C)on1)C(C)C)Cc1ccc(F)cc1`, the Potency result was “inactive”.
In the case of `CN(C)CCN1C(=O)c2cccc3cc(N)cc(c23)C1=O`, the Potency was 2.96 µM (active).
In the case of `NC(=O)c1ncn([C@@H]2O[C@H](CO)[C@@H](O)[C@@H]2O)c1N`, the Potency result is “inactive”.
On the same count and under the same terms, for `Oc1cc2c(cc1O)C1c3ccc(O)c(O)c3OCC1(O)C2` (stereo unspecified) the value was “inactive”; for `Nc1ncn([C@@H]2O[C@H](CO)[C@@H](O)[C@@H]2O)c(=O)n1`, 5.26 µM (active); for `COc1cc(C(C)C)c(Oc2cnc(NC(CO)CO)nc2N)cc1I`, “inactive”.
On to `CN(C)c1ccc2cc(C(=O)N[C@@H](CCCN=C(N)CCl)C(=O)NCc3ccccc3)ccc2c1`, for which the Potency is 1.05 µM (active).
With `CCCc1nc(C(C)(C)O)c(C(=O)O)n1Cc1ccc(-c2ccccc2-c2nn[nH]n2)cc1`, the Potency entry was “inactive”.
Still for that read-out and setting: for `C[C@H](O)[C@@H]1C(=O)N2C(C(=O)O)=C(S[C@@H]3CN[C@H](CNS(N)(=O)=O)C3)[C@@H](C)[C@@H]12` the value was “inactive”; for `Cc1ccccc1C(=O)Nc1ccc(C(=O)N2CCCC(O)c3cc(Cl)ccc32)c(C)c1` (stereo unspecified), “inactive”.

Source of the values: PubChem BioAssay (NCATS).
